PubChem BioAssay (NCATS)
Results filed as inconclusive are left out. The source made the active and inactive calls. Unless noted, the call rests on the fitted dose curve; in most records, active means well fitted curve in the direction sought with a large enough effect; inconclusive means small, poorly fitted or top-dose-only effect, or another doubt; inactive means no such curve, though single readings can be large; an effect the other way counts as inactive or inconclusive.

Columns and labels:
[1] = biological target: Guanine nucleotide-binding protein G(i) subunit alpha-1 (Homo sapiens) (UniProt P63096); test: qHTS Assay for Inhibitors of RGS12 GoLoco Motif Activity (Green Fluorophore) (AID 879);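 further: negative values mean loss of peptide binding seen as reduced polarization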
Outline: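 Fluorescence polarization assay: 50 nM Gαi1 with 10 nM FITC-labeled RGS12 GoLoco peptide in 10 mM Tris pH 7.5, 150 mM NaCl, 0.1 mM GDP, 0.05% NP40, 10 min at room temperature with compound.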

[2] = biological target: Pyruvate kinase PKM (Homo sapiens) (UniProt P14618); test: qHTS Assay for Activators of Human Muscle Pyruvate Kinase (AID 954; active means well fitted curve in the direction sought with a large enough effect, not every such curve was filed as active)
Outline: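 Human PKM2 activity is measured as ATP generation, detected by luciferase-coupled luminescence. The enzyme (0.1 nM) acts on 0.5 mM PEP and 0.1 mM ADP for 1 h at ambient temperature; data are normalized to uninhibited and full-inhibition wells.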

[3] = tested on: ATS189; test: qHTS profiling for inhibitors of Plasmodium falciparum proliferation (AID 504749); further: nearly all actives have a fitted effect of over 60% in size; further: potency means the concentration at half of the fitted maximal effect; conditions: P. falciparum in erythrocytes, SYBR Green DNA, 72 h; series mostly up to 12.8 µM
Outline: (§1)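 Readout was DNA-dye fluorescence from lysed cultures, ex 485/em 535 nm. Parasitized red cells had grown 72 h with compound; data scaled between 0.29 uM artemisinin and DMSO wells and corrected using vehicle-only plates.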

[4] = tested on: CP185; test: as above; conditions: P. falciparum in erythrocytes, SYBR Green DNA, 72 h; series mostly up to 12.8 µM
Outline: as §1

[5] = tested on: CP191; test: as above; conditions: P. falciparum in erythrocytes, SYBR Green DNA, 72 h; series mostly up to 12.8 µM
Outline: as §1

[6] = tested on: CP201; test: as above; conditions: P. falciparum in erythrocytes, SYBR Green DNA, 72 h; series mostly up to 12.8 µM
Outline: as §1

[7] = tested on: CP247; test: as above; conditions: P. falciparum in erythrocytes, SYBR Green DNA, 72 h; series mostly up to 12.8 µM
Outline: as §1

[8] = tested on: CP256; test: as above; conditions: P. falciparum in erythrocytes, SYBR Green DNA, 72 h; series mostly up to 12.8 µM
Outline: as §1

[9] = tested on: CP305; test: as above; conditions: P. falciparum in erythrocytes, SYBR Green DNA, 72 h; series mostly up to 12.8 µM
Outline: as §1

[10] = tested on: CP325; test: as above; conditions: P. falciparum in erythrocytes, SYBR Green DNA, 72 h; series mostly up to 12.8 µM
Outline: as §1

[11] = tested on: CP329; test: as above; conditions: P. falciparum in erythrocytes, SYBR Green DNA, 72 h; series mostly up to 12.8 µM
Outline: as §1

[12] = tested on: CP335; test: as above; conditions: P. falciparum in erythrocytes, SYBR Green DNA, 72 h; series mostly up to 12.8 µM
Outline: as §1

[13] = tested on: Dd2; test: as above; conditions: P. falciparum in erythrocytes, SYBR Green DNA, 72 h; series mostly up to 12.8 µM
Outline: as §1

[14] = tested on: JCK; test: as above; conditions: P. falciparum in erythrocytes, SYBR Green DNA, 72 h; series mostly up to 12.8 µM
Outline: as §1

[15] = tested on: N140; test: as above; conditions: P. falciparum in erythrocytes, SYBR Green DNA, 72 h; series mostly up to 12.8 µM
Outline: as §1

[16] = tested on: PC15; test: as above; conditions: P. falciparum in erythrocytes, SYBR Green DNA, 72 h; series mostly up to 12.8 µM
Outline: as §1

[17] = tested on: PC26; test: as above; conditions: P. falciparum in erythrocytes, SYBR Green DNA, 72 h; series mostly up to 12.8 µM
Outline: as §1

[18] = tested on: PC49; test: as above; conditions: P. falciparum in erythrocytes, SYBR Green DNA, 72 h; series mostly up to 12.8 µM
Outline: as §1

[19] = tested on: SC27B; test: as above; conditions: P. falciparum in erythrocytes, SYBR Green DNA, 72 h; series mostly up to 12.8 µM
Outline: as §1

[20] = tested on: TAB113; test: as above; conditions: P. falciparum in erythrocytes, SYBR Green DNA, 72 h; series mostly up to 12.8 µM
Outline: as §1

Measured: Potency

Chain of Pyruvate kinase PKM (Homo sapiens) (P14618 whole entry, looked up): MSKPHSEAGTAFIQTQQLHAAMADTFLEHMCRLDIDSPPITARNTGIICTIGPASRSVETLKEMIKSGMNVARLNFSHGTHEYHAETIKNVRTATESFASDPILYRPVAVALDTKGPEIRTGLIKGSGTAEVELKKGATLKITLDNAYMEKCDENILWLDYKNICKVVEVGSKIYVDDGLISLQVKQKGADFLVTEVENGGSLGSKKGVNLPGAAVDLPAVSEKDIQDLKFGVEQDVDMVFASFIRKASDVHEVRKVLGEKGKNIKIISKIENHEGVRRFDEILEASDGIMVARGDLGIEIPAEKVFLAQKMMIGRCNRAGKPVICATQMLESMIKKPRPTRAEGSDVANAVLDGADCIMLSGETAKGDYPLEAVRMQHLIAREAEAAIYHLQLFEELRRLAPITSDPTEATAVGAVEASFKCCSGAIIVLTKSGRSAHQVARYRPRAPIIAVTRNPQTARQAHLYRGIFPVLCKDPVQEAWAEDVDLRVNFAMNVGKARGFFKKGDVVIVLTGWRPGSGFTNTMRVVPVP
Chain of Guanine nucleotide-binding protein G(i) subunit alpha-1 (Homo sapiens) (P63096 whole entry, looked up): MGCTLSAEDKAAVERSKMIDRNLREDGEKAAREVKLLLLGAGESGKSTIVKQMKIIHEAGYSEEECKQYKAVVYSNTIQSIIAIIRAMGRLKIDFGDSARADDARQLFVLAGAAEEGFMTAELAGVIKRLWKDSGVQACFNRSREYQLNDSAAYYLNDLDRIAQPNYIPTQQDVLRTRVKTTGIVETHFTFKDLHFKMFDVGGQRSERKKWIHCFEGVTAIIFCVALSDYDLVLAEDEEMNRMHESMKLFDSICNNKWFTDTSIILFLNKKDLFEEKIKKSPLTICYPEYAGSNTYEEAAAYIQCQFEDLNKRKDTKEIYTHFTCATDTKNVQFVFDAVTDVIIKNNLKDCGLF

C[C@@H](CCc1ccccc1)NC[C@H](O)c1ccc(O)c(C(N)=O)c1
inactive: all assays above

O=C(c1ccccc1)c1ccc2n1CC[C@H]2C(=O)O
inactive: all assays above

C[C@@H]1COc2c(N3CCN(C)CC3)c(F)cc3c(=O)c(C(=O)O)cn1c23
inactive: all assays above

CCCCCN(CCCCC)C(=O)[C@H](CCC(=O)O)NC(=O)c1ccc(Cl)c(Cl)c1
inactive: [1] | [2]

C[C@@H]1c2cccc(O)c2C(O)=C2C(=O)[C@@]3(O)C(O)=C(C(N)=O)C(=O)[C@@H](N(C)C)[C@@H]3[C@@H](O)[C@@H]21
inactive: [1] | [2] | [5] | [6] | [7] | [11] | [14] | [15] | [16] | [18]
active: [12] 4260 nM | [13] 3980 nM

CC[C@]1(C)CC(=O)NC1=O
inactive: all assays above

O[C@@](CCN1CCCCC1)(c1ccccc1)C1CCCCC1
inactive: [1] | [2]

CC(=O)OCC1=C(C(=O)O)N2C(=O)[C@@H](NC(=O)Cc3cccs3)[C@@H]2SC1
inactive: [1] | [2]

CC(C)(C)NC[C@H](O)c1cc(O)cc(O)c1
inactive: all assays above

c1ccc([C@@H]2CN3CCSC3=N2)cc1
inactive: [1] | [2]

CN1C(=O)CC[C@@H]1c1cccnc1
inactive: [1] | [2]

CC(=O)OCC1=C(C(=O)O)N2C(=O)[C@@H](NC(=O)CSc3ccncc3)[C@@H]2SC1
inactive: all assays above

NC(=O)c1cc[n+](CC2=C(C(=O)O)N3C(=O)[C@@H](NC(=O)[C@H](c4ccccc4)S(=O)(=O)[O-])[C@@H]3SC2)cc1
inactive: [1] | [2]
active: [3] 1580 nM | [5] 1410 nM | [7] 3550 nM | [8] 3550 nM | [9] 2560 nM | [10] 4550 nM | [12] 1610 nM | [13] 1260 nM | [14] 4470 nM | [15] 1410 nM | [16] 1000 nM | [17] 1810 nM | [18] 3160 nM | [19] 2510 nM | [20] 1780 nM

CCCN[C@@H](C)C(=O)Nc1ccccc1C
inactive: all assays above

CO/N=C(\C(=O)N[C@@H]1C(=O)N2C(C(=O)O)=C(COC(C)=O)CS[C@@H]12)c1csc(N)n1
not listed: [2]
inactive: all other assays above

Cc1cccc(C)c1OC[C@H](C)N
inactive: [1] | [2]

N[C@H](C(=O)N[C@@H]1C(=O)N2C(C(=O)O)=C(Cl)CS[C@@H]12)c1ccccc1
inactive: [1] | [2]

C[C@@H](COc1ccccc1)N(CCCl)Cc1ccccc1
inactive: [1]

O=C(O)CNC(=O)[C@@H](CS)Cc1ccccc1
inactive: [1] | [2]

CCn1cc(C(=O)O)c(=O)c2cc(F)c(N3CCN[C@@H](C)C3)c(F)c21
not listed: [9] | [10] | [12] | [14] | [20]
inactive: all other assays above

CO[C@]1(NC(=O)CSCC#N)C(=O)N2C(C(=O)O)=C(CSc3nnnn3C)CS[C@H]21
inactive: all assays above

CCCN(CCC)C(=O)[C@@H](CCC(=O)O)NC(=O)c1ccccc1
inactive: all assays above

COc1ccc([C@H]2Sc3ccccc3N(CCN(C)C)C(=O)[C@H]2OC(C)=O)cc1
inactive: [2]

C[C@@H](C[N+](C)(C)C)OC(N)=O
inactive: [1] | [2]

CC(C)(Oc1ccc([C@@H]2CC2(Cl)Cl)cc1)C(=O)O
inactive: [1] | [2]

C[C@@](N)(Cc1ccc(O)c(O)c1)C(=O)O
inactive: [1] | [2]

CC(C)(O/N=C(\C(=O)N[C@@H]1C(=O)N2C(C(=O)[O-])=C(C[n+]3ccccc3)CS[C@@H]12)c1csc(N)n1)C(=O)O
not listed: [1] | [2]
inactive: all other assays above

CO[C@H]1C[C@@H](O[C@@H]2[C@H](C)[C@H](O[C@@H]3O[C@@H](C)C[C@@H](N(C)C)[C@@H]3O)[C@H](C)C[C@]3(CO3)C(=O)[C@H](C)[C@H](O)[C@H](C)[C@H](C)OC(=O)[C@@H]2C)O[C@@H](C)[C@H]1O
not listed: [1] | [2]
inactive: all other assays above

CC1(C)O[C@@H]2C[C@H]3[C@H]4C[C@H](F)C5=CC(=O)C=C[C@@]5(C)[C@@H]4[C@H](O)C[C@]3(C)[C@]2(C(=O)CO)O1
not listed: [1] | [2]
inactive: all other assays above

CC(=O)O[C@@H](C)C[N+](C)(C)C
inactive: all assays above

CN1[C@@H](CC(=O)c2ccccc2)CCC[C@@H]1C[C@@H](O)c1ccccc1
inactive: [1] | [2]

CCN[C@@H]1C[C@H](C)S(=O)(=O)c2sc(S(N)(=O)=O)cc21
not listed: [1] | [2]
inactive: all other assays above

CN1CCc2cccc3c2[C@@H]1Cc1ccc(O)c(O)c1-3
inactive: [1]

C=CCc1ccccc1OC[C@H](O)CNC(C)C
inactive: [1] | [2]

NC(=O)OC[C@H](O)COc1ccc(Cl)cc1
not listed: [1] | [2]
inactive: all other assays above

COc1cc(=O)n(C)c2c(OC[C@@H](O)C(C)(C)O)cccc12
inactive: [1] | [2]

CCN(CC)CC#CCOC(=O)[C@@](O)(c1ccccc1)C1CCCCC1
inactive: [1] | [2] | [10] | [14] | [15] | [19] | [20]

COCCc1ccc(OC[C@H](O)CNC(C)C)cc1
inactive: all assays above

CN(N=O)C(=O)N[C@H]1[C@@H](O)[C@H](O)[C@H](CO)O[C@@H]1O
not listed: [1] | [2]
inactive: all other assays above

CCCN[C@@H](C)C(=O)Nc1c(C)csc1C(=O)OC
not listed: [1] | [2]
inactive: all other assays above
